The panel holds about 83,000 compounds, 20% with a hit somewhere; the sample as a whole holds those more often.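 For each line, cells grew in 96-well plates with the test compound present at a single concentration for 48 hours.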 Values without a mark were called inactive. Calls of active or inactive are those of the source. The calls were made as follows: active = growth percent below 10; inactive = the rest.
Key:
Experiment in all cases: NCI-60 one-dose screen, 48 h (100 = growth as untreated, 0 = no growth, -100 = all killed)
Conditions in all cases: 10 µM unless noted
DU-145 prostate = tested on: DU-145 prostate
K-562 leukemia = tested on: K-562 leukemia
MALME-3M melanoma = tested on: MALME-3M melanoma
MDA-MB-231 breast = tested on: MDA-MB-231 breast
RXF 393 renal = tested on: RXF 393 renal
SF-268 CNS = tested on: SF-268 CNS
SF-295 CNS = tested on: SF-295 CNS
SF-539 CNS = tested on: SF-539 CNS
UACC-257 melanoma = tested on: UACC-257 melanoma

Row | SMILES | growth (DU-145 prostate) | growth (K-562 leukemia) | growth (MALME-3M melanoma) | growth (MDA-MB-231 breast) | growth (RXF 393 renal) | growth (SF-268 CNS) | growth (SF-295 CNS) | growth (SF-539 CNS) | growth (UACC-257 melanoma)
1 | CCn1cnc(C[C@H](NC(=O)[C@H](CCCCNC(=O)Nc2cc(C(F)(F)F)cc(C(F)(F)F)c2)NC(=O)Nc2cc(C(F)(F)F)cc(C(F)(F)F)c2)C(=O)OC)c1 | -69.5% [100 µM] (active) | -80.2% [100 µM] (active) | -69.6% [100 µM] (active) | -100% [100 µM] (active) | -47.2% [100 µM] (active) | -53.5% [100 µM] (active) | -97.4% [100 µM] (active) | -66.4% [100 µM] (active) | -59.1% [100 µM] (active)
2 | O=C(Nc1cccc(Cl)c1)Nc1cccc(Cl)c1 | 78.6% | 19.6% | 68.1% | 85.3% | 132% | 88.6% | 24.8% | 91.4% | 105%
3 | COc1cnc2c(c1)C(=O)c1c-2n(CCCN2CCC(O)CC2)c(=O)c2cc(F)ccc12 | -8.46% (active) | -0.117% (active) | -61.9% (active) | 19.9% | -43.1% (active) | 9.51% (active) | -20.7% (active) | -17.1% (active) | -16.3% (active)
4 | O=C(C(=O)N1CCOCC1)c1cn(CCCn2cc(C(=O)C(=O)N3CCOCC3)c3ccccc32)c2ccccc12 | 115% | 111% | 99.8% | 93.4% | 119% | 105% | 106% | 102% | 107%
5 | O=c1[nH]c(SCc2ccccc2)nc2nc(Nc3ccc(NC(=S)Nc4ccccc4)cc3)nc(-c3ccc(O)cc3O)c12 | 112% | 90.6% | 75% | 98% | 66.2% | 92.6% | 101% | 91.8% | 109%
6 | CC1CN(C2CCCCC2)C(=O)NC1=O (configuration not stated) | 113% | 103% | 108% | 104% | 110% | 105% | 108% | 106% | 109%
7 | COc1cc(/C=N/NC(=O)c2ccc(C(F)(F)F)nc2Nc2cc(Cl)ccc2C)cc(OC)c1OC | 154% | 83.8% | 61.8% | 86.3% | 77.7% | 88.9% | 70.9% | 103% | 112%
8 | C#C[C@]1(O)CCC2C3CCc4cc(O)ccc4C3CC[C@@]21C (some centres not stated) | 60.8% | 12.7% | 43% | 66.7% | 51.5% | 47.7% | 22.6% | 21% | 75.2%
9 | O=C(NN1C(=O)c2cc(C(=O)O)c(C(=O)O)cc2C1=O)c1ccncc1 | 144% | 62.4% | 76.8% | 80.6% | 127% | 93.5% | 102% | 112% | 114%
10 | O=C1c2cccc(NCCN=Cc3ccccc3O)c2C(=O)c2c(NCCN=Cc3ccccc3O)cccc21 | 16% | 38% | 21.8% | 21% | 33.9% | 7.05% (active) | 49.8% | 22.4% | 94.6%
11 | COc1cc(/C=C/C(=O)c2c(C)n([O-])c3ccc(Cl)cc3[n+]2=O)cc(OC)c1OC | 66.8% | 45.8% | 78.7% | 78.5% | 42.6% | 74% | 114% | 96.9% | 81.3%
12 | COc1cc(/C=C/c2cc(/C=C/c3ccc(O)c(OC)c3)n(C(=O)c3ccc(Cl)cc3)n2)ccc1O | 19.9% | 2.24% (active) | 44.6% | 31.8% | 15.3% | 27% | 48% | 10.1% | 63.2%
13 | CC(=O)OC1Oc2cc(C)c(C)cc2-c2oc(=O)c(-c3ccccc3)cc21 (configuration not stated) | 15% | -0.66% (active) | -4.37% (active) | 43.7% | -35.3% (active) | 36.8% | -39.9% (active) | -37.1% (active) | 74.5%
